Source: PubChem BioAssay (NCI)
This is part of a sample that, as a whole, favours compounds with a hit. Of some 83,000 tested, about 20% had one in any assay.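 Values shown are percent growth following 48 h exposure of cells in 96-well plates to a single concentration of compound; below 10 was considered active.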 Values without a mark were called inactive. Active and inactive are the calls of the source.

Assays:
Assay in all cases: NCI-60 one-dose screen, 48 h (100 = growth as untreated, 0 = no growth, -100 = all killed)
Conditions in all cases: 10 µM unless noted
[1] = system: NCI-H23 lung
[2] = system: NCI-H226 lung
[3] = system: NCI-H322M lung
[4] = system: HOP-62 NSCLC
[5] = system: NCI-H460 lung
[6] = system: HOP-92 NSCLC
[7] = system: NCI-H522 lung
[8] = system: A549/ATCC NSCLC
[9] = system: 786-0 renal
[10] = system: COLO 205 colon
[11] = system: DU-145 prostate
[12] = system: K-562 leukemia
[13] = system: MALME-3M melanoma
[14] = system: MDA-MB-231 breast
[15] = system: RXF 393 renal
[16] = system: SF-268 CNS
[17] = system: SF-295 CNS
[18] = system: SF-539 CNS
[19] = system: UACC-257 melanoma
[20] = system: M14 melanoma

SMILES	growth [1]	growth [2]	growth [3]	growth [4]	growth [5]	growth [6]	growth [7]	growth [8]	growth [9]	growth [10]	growth [11]	growth [12]	growth [13]	growth [14]	growth [15]	growth [16]	growth [17]	growth [18]	growth [19]	growth [20]
Cc1cnc2ccc(Oc3ccccc3-c3ccccc3)nn12	96.6%	106%	103%	124%	118%	122%	108%	117%	102%	131%	115%	101%	100%	109%	107%	106%	97.5%	104%	116%	99.6%
COc1ccc(/C=C/c2nc3ccccc3c(=O)n2CC(=O)Nc2ccccc2)cc1	42.6%	-26.4% (active)	46.8%	2.16% (active)	37%	-0.34% (active)	89.2%	27.5%	-42.6% (active)	71%	78%	84.5%	61.1%	-19.5% (active)	-54.7% (active)	54.5%	12.5%	32.4%	93.5%	46.4%
N#Cc1cc(-c2ccc3ncnc(N4CCc5cc(F)c(Cl)cc54)c3c2)cnc1N	50.2%	59.1%	38.4%	77.5%	5.5% (active)	1.74% (active)	46%	42%	22.1%	12.2%	8.95% (active)	37.8%	50.6%	28.7%	17.9%	46.5%	40.1%	35.6%	90.2%	36.8%
N#C/C(=C1/C(=O)Nc2ccccc21)c1nnc(NC(=O)c2ccc(-n3c(=O)[nH]c4ccccc4c3=O)cc2)s1	30.4%	34.4%	53.6%	53.7%	6.96% (active)	56%	14.3%	49.8%	66.1%	-0.152% (active)	37.4%	15.9%	26.9%	4.04% (active)	53.4%	65.4%	74.5%	36.4%	47.9%	58.2%
O=C(Cn1c(-c2ccccc2)nc2ccccc21)N=Nc1c(O)[nH]c2ccc(Br)cc12	3.3% (active)	-59.9% (active)	-6.14% (active)	-68.1% (active)	-29.9% (active)	-60.6% (active)	29.5%	8.52% (active)	-56.2% (active)	-66.9% (active)	3.6% (active)	6% (active)	-20.5% (active)	-56.8% (active)	-80% (active)	-0.321% (active)	-80.4% (active)	-80.9% (active)	9.11% (active)	5.92% (active)
O=C(c1ccc(Cl)cc1)C1[C@H](c2ccccc2Cl)[C@@H](c2ccccc2)NC12C(=O)Nc1ccccc12 (stereo not given in full)	-50.2% (active)	-67.5% (active)	12.5%	-40.9% (active)	-57.2% (active)	-48% (active)	-30.9% (active)	3.68% (active)	-58.4% (active)	-87.8% (active)	-12.8% (active)	-36.6% (active)	-34.8% (active)	-64.8% (active)	-80.8% (active)	2.93% (active)	-72.3% (active)	-89.7% (active)	1.79% (active)	-75.7% (active)
COc1ccc(C2=Nc3c(N)nc(N)nc3NC(c3ccc(Oc4nc(Nc5ccc(F)cc5)nc(N(C)C)n4)c(OC)c3)C2)cc1 (stereo not given)	88.4%	77.4%	104%	82.5%	71%	16.6%	88%	75.5%	52.6%	91.6%	68.8%	29.5%	83.1%	43.3%	12.1%	61.6%	85.7%	71.9%	70.5%	93.4%
O=C(CSc1nc2ccccc2c(=O)[nH]1)NNC(=O)c1ccccc1Cl	104%	111%	116%	115%	106%	100%	104%	92.3%	97.1%	124%	110%	103%	105%	99.8%	117%	106%	112%	96.5%	95%	110%
